From PubChem BioAssay
PriA SSB inh: inhibitors of Klebsiella pneumoniae PriA binding to SSB C-terminal tail; hit rate 0.6% among 430,000; AlphaScreen SSBct-PriA binding, biotinylated peptide; AID 1272365; inhibition, % at 33 µM; in the data active = inhibition mostly above about 37%, no sharp cut-off; inactive = mostly below about 20%;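 also: plate controls were negative control peptide for no effect and reference peptide for full effect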
BJeLR viability: BJeLR cell viability loss; BJeLR (HRASV12) viability, CellTiter-Glo ATP luminescence, 48 h; inhibition, % (concentration not given with the values); hit rate 0.17% among 300,000; in the data active = inhibition above about 50%; inconclusive = no clear call, values can overlap the other calls
PrP UTR inh: suppresses PrP 5' UTR mRNA reporter expression. cell-based PrP 5' UTR mRNA reporter, plate reader. inhibition, % (test concentration not listed). hit rate 0.35% among 340,000. AID 488862; in the data active = inhibition above about 52%; also: 0 = median of the neutral control wells
PfHsp40 rescue: rescue of PfHsp40-mediated yeast toxicity. hit rate 0.68% among 340,000. growth rescue, % at 12.5 µM. AID 504582. S. cerevisiae expressing PfHsp40, growth rescue, ATP luminescence; in the data active = growth rescue above about 28%, passing the limit was not always enough; inconclusive = no clear call, values can overlap the other calls;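 also: yeast W303a lacking pdr1 and pdr3 grown in galactose medium; growth measured after three days at 30 °C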
RecA intein inh: Mtb RecA intein splicing inhibition; P9WHJ3; hit rate 0.75% among 290,000; inhibition, % (concentration not given with the values); cell-free RecA intein splicing, fluorescence; in the data active = inhibition above about 30%; inconclusive = no clear call, values can overlap the other calls;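 also: 0% = vehicle wells and 100% = reference inhibitor control wells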
Target sequence (P9WHJ3 whole entry, looked up): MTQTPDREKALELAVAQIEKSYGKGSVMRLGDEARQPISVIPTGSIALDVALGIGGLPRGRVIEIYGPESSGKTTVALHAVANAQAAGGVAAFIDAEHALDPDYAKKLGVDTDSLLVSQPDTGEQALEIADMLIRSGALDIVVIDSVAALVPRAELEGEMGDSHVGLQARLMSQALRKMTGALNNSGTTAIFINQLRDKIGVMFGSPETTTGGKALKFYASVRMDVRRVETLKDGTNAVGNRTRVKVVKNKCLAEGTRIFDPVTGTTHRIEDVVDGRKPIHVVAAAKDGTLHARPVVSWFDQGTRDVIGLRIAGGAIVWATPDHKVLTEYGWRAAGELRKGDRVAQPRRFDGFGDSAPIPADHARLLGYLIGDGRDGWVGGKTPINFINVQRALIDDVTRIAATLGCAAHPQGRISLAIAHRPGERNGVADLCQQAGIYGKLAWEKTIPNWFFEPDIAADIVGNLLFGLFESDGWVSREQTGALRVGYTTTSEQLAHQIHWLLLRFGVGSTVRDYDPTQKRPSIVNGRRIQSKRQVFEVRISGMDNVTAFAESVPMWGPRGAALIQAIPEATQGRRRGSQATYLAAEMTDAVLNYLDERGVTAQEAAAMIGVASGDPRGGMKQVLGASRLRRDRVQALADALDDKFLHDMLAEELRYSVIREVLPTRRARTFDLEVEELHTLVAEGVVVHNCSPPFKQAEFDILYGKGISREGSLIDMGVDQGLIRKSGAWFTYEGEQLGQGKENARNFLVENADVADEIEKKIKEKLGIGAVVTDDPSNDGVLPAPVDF
PrPC TRFRET: reduces human prion protein on the cell surface. P04156. cell surface PrPC, TR-FRET read-out. inhibition, % at 13.8 µM. AID 720596. hit rate 0.43% among 370,000; in the data active = inhibition above about 24%; also: 0% = median of the test wells and 100% = reference compound wells
GFP chromophore: counter-screen: blocks GFP chromophore formation. cell-free GFP chromophore formation, fluorescence. AID 434968. EC50, µM. hit rate 83% among 2,100. shares compounds with RecA intein inh; call rule not given here
* = called active by the depositor; ? = inconclusive; nt = not tested or not shown. A selection: hits, their analogues and other compounds. The true share with any hit is near 1.9%.

SMILES	PriA SSB inh	BJeLR viability	PrP UTR inh	PfHsp40 rescue	RecA intein inh	PrPC TRFRET	GFP chromophore
Clc1ccccc1Nc1nc(Nc2ccccc2Cl)nc(N2CCOCC2)n1	-10	nt	nt	nt	nt	nt	nt
CCN(Cc1ccccc1)c1ccc(/C=N/N2CCOCC2)cc1	nt	nt	-16	0	4	3	nt
O=C(NC[C@@](O)(c1ccco1)C1CC1)c1ccccc1Br	-9	nt	nt	nt	nt	nt	nt
Cc1cc(=O)n(-c2ccc(O)cc2)[nH]1	-8	2	-16	0	97*	1	2.2*
COc1ccc(OCc2cc(C(=O)N3CCCC(OC)C3)no2)c2ccccc12 (stereo unspecified)	0	-1	-47	1	35*	-4	30*
CN(CC#CCNC(=O)NC(C)(C)C)Cc1ccccc1	-8	nt	nt	nt	nt	nt	nt
COc1ccc(NC(=O)c2nc[nH]c2C(=O)N[C@@H](C)C(=O)OC(C)(C)C)cc1	-6	2	-23	2	-3	-2	nt
CCCCCCCCCC(=O)N[C@H](CN1CCOCC1)[C@H](O)c1ccccc1	-11	4	-43	-1	-1	5	nt
CC(C)c1cc(=O)n2c(n1)SCC2CC(=O)Nc1ccc(F)c(Cl)c1 (stereo unspecified)	-2	nt	nt	nt	nt	nt	nt
CCCCCCn1c(N2CCC(C(N)=O)CC2)nc2c1c(=O)n(C)c(=O)n2C	-6	-11	-11	0	47*	4	>38
CN(C1CCCCC1)S(=O)(=O)c1ccc(C(=O)Nc2nc(-c3ccccn3)cs2)cc1	14	nt	nt	nt	nt	nt	nt
Cc1ccc(-n2nnc3c(SCC(=O)NCC4CCCO4)ncnc32)cc1 (stereo unspecified)	-9	17	-9	2	40*	nt	>38
COC(=O)CCC(=O)Nc1sc(C)c(C)c1C(N)=O	2	9	-3	2	-3	1	nt
CN(C)CCSc1nnc2[nH]c3ccccc3c2n1	-6	12	-14	-1	32*	-31	9.4*
COc1cc(/C=C2/C(=O)N(c3ccc(C)c(C)c3)N=C2C)cc([N+](=O)[O-])c1O	10	6	-21	0	42*	-8	21*
Nc1ccc(NC(=O)C(F)(F)F)c(Cl)c1	-2	nt	nt	nt	nt	nt	nt
FC(F)(F)c1nnc(-c2ccccc2)nc1Sc1ccccc1	-11	-6	-20	-1	63*	3	27*
Cc1nn(-c2ccccc2)c2c1C1(C(=O)Nc3ccccc31)C(C#N)=C(N)O2 (stereo unspecified)	2	nt	nt	nt	nt	nt	nt
COc1cccc(-n2nc(C#N)c(Cl)cc2=O)c1	-10	-29	-14	52*	73*	-26	21*
CCCc1nnc(NC(=O)c2nc(S(=O)(=O)Cc3ccc(C)cc3)ncc2Cl)s1	-8	5	-25	-1	85*	-5	>38
COC(=O)c1ccc(-c2ccc(C(c3c(C)[nH][nH]c3=O)c3c(C)[nH][nH]c3=O)o2)cc1	1	-3	-18	-2	95*	0	0.65*
Cc1cc([N+](=O)[O-])c(NCCCO)c([N+](=O)[O-])c1	24	nt	nt	nt	nt	nt	nt
CCN(CC)CCN(C(=O)CCCSc1ccccc1)c1nc2c(F)cc(F)cc2s1	-3	nt	nt	nt	nt	nt	nt
COc1cc(C(c2c(C)[nH][nH]c2=O)c2c(C)[nH][nH]c2=O)ccc1OCc1ccc([N+](=O)[O-])cc1	13	-6	-56	0	95*	-16	0.35*
Cn1nc(-c2ccc(Cl)cc2)nc2c(=O)n(C)c(=O)nc1-2	nt	19	-27	nt	94*	nt	0.36*
SMILES	PriA SSB inh	BJeLR viability	PrP UTR inh	PfHsp40 rescue	RecA intein inh	PrPC TRFRET	GFP chromophore
CCOc1ccccc1C1CC(=O)Nc2cc3c(cc21)OCO3 (stereo unspecified)	18	6	22	-2	-1	21	nt
C/C(CC(=O)Nc1cc(C)ccn1)=N\NC(=O)c1cccc(F)c1	nt	5	1	-1	43*	0	33*
Cc1ccc(OC2CCN(C(=O)C(C)(C)Oc3ccc(Cl)cc3)CC2)nn1	13	nt	nt	nt	nt	nt	nt
CCOc1ccc(NC(=O)Nc2cc(OCC(F)(F)F)cc(OCC(F)(F)F)c2)cc1	1	6	-20	1	0	10	nt
COc1ccccc1-c1ccc(N2CCN(S(=O)(=O)c3cccs3)CC2)nn1	-6	nt	nt	nt	nt	nt	nt
O=C(NCc1ccccc1Cl)C(=O)NC[C@H](O)c1ccc2c(c1)CCO2	-19	nt	nt	nt	nt	nt	nt
COC(=O)CC1=NN(c2ccc(OC)cc2)C(=O)/C1=C\c1ccc(Cl)cc1	11	-9	-52	4	21	-1	nt
COCC(C)NC(=O)CCS(=O)(=O)c1nc(-c2ccc(OC)cc2)cc(C(F)(F)F)n1 (stereo unspecified)	-2	1	-1	1	33*	9	35*
Cc1nccn1-c1ccc(N2CCN(S(=O)(=O)c3ccccc3Cl)CC2)nn1	-4	nt	nt	nt	nt	nt	nt
CCOC(=O)C/C(C)=N/NC(=O)COc1ccccc1C	nt	-5	-19	0	62*	-5	13*
CCn1c(SCC(=O)N2c3ccccc3Sc3ccccc32)nnc1-c1ccco1	9	-8	-22	1	4	6	nt
CC(=O)c1ccc(Sc2ccccc2N)c([N+](=O)[O-])c1	19	5	1	2	2	-7	nt
Oc1c(C=NCc2ccc(F)cc2)[nH]c2ccc(Br)c(Cl)c12	nt	-10	nt	nt	43*	-23	6.1*
CCC(=O)N/N=C(\C)CC(=O)Nc1cccc([N+](=O)[O-])c1	nt	-5	-11	0	76*	2	29*
CCCCCn1c(N)c(C(=O)NCc2cccs2)c2nc3ccccc3nc21	-7	-3	nt	nt	82*	9	3.2*
CN(C)CCCN(C(=O)C1CCCCC1)c1nc2c(Cl)cccc2s1	2	nt	nt	nt	nt	nt	nt
CN1CCN(C(c2ccc(Cl)cc2)c2cc(Cl)c3cccnc3c2O)CC1 (stereo unspecified)	35	-2	-22	1	79*	6	31*
Cn1c(SCC(=O)NCC2CCCO2)ncc(C(=O)Nc2ccc(F)cc2)c1=O (stereo unspecified)	1	12	-15	0	39*	-2	0.89*
COc1ccc(-c2cc(C(F)(F)F)nc(S(C)(=O)=O)n2)cc1	-3	-10	-19	2	72*	14	14*
Cc1cc(=O)n(-c2ccccc2Cl)[nH]1	-12	4	-32	-1	87*	-4	18*
